We go through 34 compounds from article PMC5540273 (PLoS ONE, 2017).
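Further: KINOMEscan kinase panel screen.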

The subject of one experiment is MAP3K4. The conditions noted are these: concentration: 1 μM, replicates: in singlicate; n = 1.
As to `Cc1ccc(C(=O)N2CC[C@@H](O)C2)cc1-n1c(C)cc(OCc2ccc(F)cc2F)c(Br)c1=O`, the “%Inh” value came out at 0%.
In the case of `CN(C)S(=O)(=O)c1cc(-c2ccc3nccc(-c4cccc(S(N)(=O)=O)c4)c3c2)cnc1N` [GSK1669921], the “%Inh” value amounted to 0%.
For `O=c1[nH]cc(-c2ccc(N3CCOCC3)cc2)c2sc(-c3cn[nH]c3)cc12` [GSK2276055], the “%Inh” value is 21%.
Same read-out and setting: the result for `CCCCc1nn2ncccc2c1-c1ccnc(Nc2ccc(N3CCN(C)CC3)cc2)n1` [GW684941] reads 40%.
On the same count and under the same terms, with `O=C(Nc1cccc(-c2nn3ccccc3c2-c2ccnc(Nc3cccc(F)c3)n2)c1)c1c(F)ccc(F)c1Cl` [GSK357952] the figure was 24%; with `c1ccc(-c2n[nH]cc2Nc2ccnc3ccccc23)nc1` [GW694077], 9%.
For `COc1cc(Nc2nccc(-c3c(-c4cccc(NC(=O)c5c(F)cccc5F)c4)nn4ncccc34)n2)cc(OC)c1OC` [GSK327238], the “%Inh” value is recorded as 88%.
The same measure, in the same setting: with `COc1cccc(C(=O)Nc2cccc(Oc3ccc4nc(NC(=O)C5CC5)cn4n3)c2)c1` the figure was 10%; with `COCCOCCOc1cc2ncc3c4ccc(C#N)cc4[nH]c3c2cc1OC`, 17%; with `Nc1ncc(-c2ccc3nccc(-c4ccncc4)c3c2)cc1S(=O)(=O)N1CCOCC1` [GSK1627798], 9%.
In the case of `Cc1cccc(NC(=O)Nc2ccc(Oc3ncnc4ccn(C)c34)cc2)c1`, the “%Inh” value amounted to 0%.
With `CN1CCN(Cc2cccc(-c3ccc4c(Nc5ccc(Oc6ccccc6)cc5)ccnc4c3)c2)CC1` [GW578342], the “%Inh” value is given as 15%.
Consider `COc1cccc(C2=C(Nc3ccc(Cl)c(C(=O)O)c3)C(=O)NC2=O)c1` [SB-390769], for which the “%Inh” value was 29%.
Take `COc1ccc(Nc2nccc(NCCNC(=O)c3cc4ccccc4s3)n2)cc1` [GSK1379896]: the “%Inh” value is given as 24%.
The same measure, in the same setting: the result for `COc1ccc(CNC(=O)NC2CCN(c3ccnc(Nc4ccc(F)cc4)n3)CC2)cc1` [GSK1379788] reads 0%.

The next experiment concerns MAP4K2. The settings on record: concentration: 1 μM, replicates: in singlicate; n = 1.
For the compound `CC(C)(C)c1ccc2nccc(Nc3cccc(O)c3)c2c1` [GW856795], the “%Inh” value came out at 100%.
As for `COc1cc2c(cc1OCCN1CCNCC1)ncc1c3ccc(C#N)cc3[nH]c21`, the “%Inh” value turned out to be 51%.
Consider `COc1cc(Nc2nccc(-c3c(-c4cccc(NC(=O)c5c(F)cccc5F)c4)nn4ccccc34)n2)cc(OC)c1OC` [GSK323521], for which the “%Inh” value turned out to be 37%.
Still for that read-out and setting: with `Cc1ccc(S(=O)(=O)Nc2ccc(Nc3nccc(Nc4cccc5[nH]ncc45)n3)cc2)cc1` [GSK581271] the figure was 0%.
Consider `CCc1ccc(-c2ccc3c(c2)-c2c(cnn2C)S(=O)(=O)N3C)cc1`, for which the “%Inh” value was determined as 0%.
With `O=C(Nc1cccc(-c2nn3ncccc3c2-c2ccnc(Nc3ccccc3)n2)c1)c1c(F)cccc1F` [GSK198271], the “%Inh” value came out at 0%.
Regarding `Fc1ccc(-c2ncn(C3CCNCC3)c2-c2ccnc(Oc3ccc(-c4ccccc4)cc3)n2)cc1` [SB-245391], the “%Inh” value is given as 44%.
Take `CN(c1ccc(NC(=O)Nc2cc(C(F)(F)F)ccc2F)cc1)c1ccnc(Nc2ccc(S(N)(=O)=O)cc2)n1` [GW809893]: the “%Inh” value stood at 26%.
Still for that read-out and setting: the result for `CC(=O)Nc1nc2cnc(Nc3cc(NC(=O)c4cccc(C5(C#N)CC5)c4Cl)ccc3C)nc2s1` reads 16%; that for `Cl.c1ccc(-c2ccc3c(Nc4ccc5[nH]ncc5c4)ccnc3c2)nc1` [GW440137], 0%; that for `COc1cc(Nc2ncc3c(C)nc(-c4cc5ccccc5[nH]4)n3n2)cc(OC)c1OC` [GW869516], 0%.
Regarding `COC(=O)Nc1nc2ccc(Oc3ccc(NC(=O)Nc4cc(C(F)(F)F)ccc4F)cc3)cc2n1C.Cl` [GW692089], the “%Inh” value is recorded as 0%.
In the case of `Nc1n[nH]c2cnc(-c3ccccc3)cc12` [SB-642124], the “%Inh” value was 31%.
Consider `COc1cc(Nc2nccc(N3CCC(NC(=O)Nc4cccc(C(C)=O)c4)C3)n2)cc(OC)c1OC` (stereo not shown) [GSK1379753], for which the “%Inh” value was 8%.
As to `O=C(NC1CCN(c2ccnc(Nc3ccc(F)cc3)n2)C1)c1cc2ccccc2s1` (stereo not shown) [GSK1379716], the “%Inh” value worked out at 0%.
Consider `c1ccc(-c2cnc3nccnn23)cc1` [AH20685], for which the “%Inh” value was found to be 0%.
Same read-out and setting: with `Nc1ncnc2c1nc(-c1ccccc1)n2-c1ccccc1` [SKF-97293] the figure was 18%.
As to `CN(C)Cc1ccc(-c2ccc3c(Nc4ccc(Oc5ccccn5)cc4)ccnc3c2)o1` [GW567148], the “%Inh” value was 5%.
Regarding `COc1cc(Nc2nccc(N3CCC(NC(=O)c4cc5ccccc5s4)C3)n2)cc(OC)c1OC` (stereo not shown) [GSK1379760], the “%Inh” value was 13%.
